# Results from PubChem BioAssay (NCATS).
# Records with an inconclusive call do not appear. Active and inactive are the calls of the source. Unless noted, calls follow the shape of the dose curve; as a rule, active = well fitted curve in the direction sought with a large enough effect; inconclusive = small, poorly fitted or top-dose-only effect, or another doubt; inactive = no such curve, though single readings can be large; an effect the other way counts as inactive or inconclusive.
# Key:
# [1] = target: Lysosomal acid glucosylceramidase (Homo sapiens) (UniProt P04062); assay: Glucocerebrosidase-p2 (AID 348; in the data active = potency below about 10 µM; also: potency is read from the fitted curve at half-maximal effect); details: purified GBA, blue fluorogenic substrate, 40 min
# Chain of Lysosomal acid glucosylceramidase (Homo sapiens) (P04062 whole entry, looked up): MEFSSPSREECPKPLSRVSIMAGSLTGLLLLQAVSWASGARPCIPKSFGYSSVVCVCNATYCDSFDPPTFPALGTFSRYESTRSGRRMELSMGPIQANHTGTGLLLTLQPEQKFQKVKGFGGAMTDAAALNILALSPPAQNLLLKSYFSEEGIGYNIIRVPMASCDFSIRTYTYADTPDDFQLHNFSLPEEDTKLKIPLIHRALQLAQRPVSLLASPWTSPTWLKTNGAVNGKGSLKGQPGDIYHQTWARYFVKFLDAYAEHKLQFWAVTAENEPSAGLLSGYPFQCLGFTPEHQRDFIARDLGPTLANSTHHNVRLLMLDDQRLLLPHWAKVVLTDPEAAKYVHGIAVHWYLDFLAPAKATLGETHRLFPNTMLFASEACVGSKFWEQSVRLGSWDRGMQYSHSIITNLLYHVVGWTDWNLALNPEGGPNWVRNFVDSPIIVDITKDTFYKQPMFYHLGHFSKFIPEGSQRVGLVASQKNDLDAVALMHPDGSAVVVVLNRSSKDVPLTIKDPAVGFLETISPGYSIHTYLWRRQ
# How it was run: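 Compounds titrated from 0.6 nM upwards against 0.2 nM enzyme in pH 5.9 citric acid/KH2PO4, taurocholate, tween-20; blue fluorogenic substrate 80 uM, 40 min room temperature, stopped and read Ex 365/Em 440 for AC50.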
# [2] = AP1 Signaling Pathway (AID 357; active = well fitted curve in either direction with a large enough effect, not every such curve was filed as active; also: % is scaled to controls: 0 for no effect and ±100 for the full control effect); details: ME-180 AP-1-bla reporter, EGF-induced, beta-lactamase ratio, 5 h; at 7.69 µM (top of the series) unless noted
# How it was run: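 Modulation of EGF-driven AP-1 transcription was assessed with a beta-lactamase reporter in ME-180 cells. Compound and EC50 EGF were co-incubated 5 hours at 37 °C before 2.5-hour CCF4 loading at room temperature and dual-emission reading.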
# [3] = NFAT Signaling Pathway (AID 444; active = well fitted curve in either direction with a large enough effect, not every such curve was filed as active;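 also: carbachol stimulus at about its EC50 of 1 µM final; % is scaled to controls: 0 for no effect and ±100 for the full control effect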); details: Jurkat NFAT-bla M1, carbachol, beta-lactamase ratio, 5 h; at 7.69 µM (top of the series) unless noted
# How it was run: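 Jurkat cells with NFAT-driven β-lactamase reporter and co-expressed M1 receptor, stimulated with carbachol (final 1 uM, ~EC50), compound titration, 5 h at 37 °C. CCF4 loaded 1 h at RT; 460/530 nm ratio gave %activity and AC50.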
# [4] = Stat Signaling Pathway (AID 446; active = well fitted curve in either direction with a large enough effect, not every such curve was filed as active;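 also: ME-180 cervical cancer cells given 40 pM IL-6 alongside compound; SIE-controlled beta-lactamase reporter measured as 460/530 nm FRET emission ratio; % is scaled to controls: 0 for no effect and ±100 for the full control effect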); details: ME-180 SIE beta-lactamase reporter, IL-6 stimulated, 5 h; at 7.69 µM (top of the series) unless noted
# How it was run: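 ME-180 cells carrying a SIE-driven beta-lactamase reporter are stimulated with 40 pM IL-6 for 5 h at 37C in the presence of compound. The 460/530 nm FRET substrate ratio is read after 2.5 h at RT. Data are normalised to 300 pM IL-6 and to 125 nM JAK inhibitor controls.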
# [5] = target: Glucocorticoid receptor (Homo sapiens) (UniProt P04150); assay: GR-GFP Redistribution (AID 450;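 active = compounds whose dose series gives a full or clear partial fitted curve of increased nuclear translocation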; also: potency is read from the fitted curve at half-maximal effect); details: U2OS GR-GFP nuclear translocation, laser cytometry, 2 h
# Chain of Glucocorticoid receptor (Homo sapiens) (P04150 whole entry, looked up, the tested form may be a part): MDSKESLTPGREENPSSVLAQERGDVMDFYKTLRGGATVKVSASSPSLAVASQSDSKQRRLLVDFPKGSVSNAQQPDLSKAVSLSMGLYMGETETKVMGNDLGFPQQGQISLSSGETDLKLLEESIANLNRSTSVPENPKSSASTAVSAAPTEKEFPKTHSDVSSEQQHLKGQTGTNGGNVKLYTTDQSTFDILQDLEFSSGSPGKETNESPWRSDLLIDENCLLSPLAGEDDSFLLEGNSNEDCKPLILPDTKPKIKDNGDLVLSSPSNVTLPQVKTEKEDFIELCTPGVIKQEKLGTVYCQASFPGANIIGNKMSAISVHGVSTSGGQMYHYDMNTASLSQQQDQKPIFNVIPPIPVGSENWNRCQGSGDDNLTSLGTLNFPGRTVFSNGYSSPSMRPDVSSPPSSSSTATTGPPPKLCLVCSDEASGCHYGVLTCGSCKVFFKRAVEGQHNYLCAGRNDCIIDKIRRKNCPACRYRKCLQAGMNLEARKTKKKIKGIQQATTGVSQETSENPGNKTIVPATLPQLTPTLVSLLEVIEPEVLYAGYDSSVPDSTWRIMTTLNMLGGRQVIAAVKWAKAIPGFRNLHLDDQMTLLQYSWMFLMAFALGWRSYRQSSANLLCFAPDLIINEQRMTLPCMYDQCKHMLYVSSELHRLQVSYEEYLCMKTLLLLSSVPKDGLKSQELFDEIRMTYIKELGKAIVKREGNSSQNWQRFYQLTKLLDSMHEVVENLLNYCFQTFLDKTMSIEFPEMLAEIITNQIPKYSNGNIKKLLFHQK
# [6] = target: Glucocorticoid receptor (Homo sapiens) (UniProt P04150); assay: GR-EFC Redistribution (AID 451; calls by dose curve; also: potency is read from the fitted curve at half-maximal effect); details: CHO-K1 GR-EFC translocation, beta-gal luminescence, 2 h
# How it was run: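 CHO-K1 cells expressing nuclear EA and GR-ED fragments of b-gal; compounds titrated up to 46 uM final, 2 h at 37 C. GR nuclear translocation read as complemented b-gal luminescence after 1 h RT detection.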
# [7] = target: Mitogen-activated protein kinase 10 (Mus musculus) (UniProt Q61831); assay: JNK3 AlphaScreen Assay (AID 530; active = well fitted curve in either direction with a large enough effect, not every such curve was filed as active;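 also: kinase came from lysate of stimulated human HepG2 cells; signal reports phosphorylation of biotinylated GST-cJun 1-79 at Ser73 with 10 µM ATP; % is scaled to controls: 0 for no effect and ±100 for the full control effect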); details: JNK3 lysate, c-Jun phosphorylation; series mostly up to 57.1 µM
# How it was run: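 Pre-activated (IL-1β/TNFα) JNK3 in HepG2 lysates phosphorylates biotin-GST-cJun(1-79), 10 uM ATP; anti-phospho-cJun(Ser73) AlphaScreen read at room temperature, pH 7.6 Tris buffer. Compounds pre-incubated 15 min as titrations.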
# [8] = target: 3',5'-cyclic-AMP phosphodiesterase 4B (Homo sapiens) (UniProt Q07343); assay: qHTS Assay for Inhibitors of PDE-IV (AID 607; active = well fitted activation curve with a large enough effect in the main read-out, with a control signal flat, not every such curve was filed as active; also: % of control where 0% means no effect); details: HEK293 ACTOne CNG channel cells, membrane potential fluorescence; series mostly up to 22.9 µM
# Chain of 3',5'-cyclic-AMP phosphodiesterase 4B (Homo sapiens) (Q07343 whole entry, looked up): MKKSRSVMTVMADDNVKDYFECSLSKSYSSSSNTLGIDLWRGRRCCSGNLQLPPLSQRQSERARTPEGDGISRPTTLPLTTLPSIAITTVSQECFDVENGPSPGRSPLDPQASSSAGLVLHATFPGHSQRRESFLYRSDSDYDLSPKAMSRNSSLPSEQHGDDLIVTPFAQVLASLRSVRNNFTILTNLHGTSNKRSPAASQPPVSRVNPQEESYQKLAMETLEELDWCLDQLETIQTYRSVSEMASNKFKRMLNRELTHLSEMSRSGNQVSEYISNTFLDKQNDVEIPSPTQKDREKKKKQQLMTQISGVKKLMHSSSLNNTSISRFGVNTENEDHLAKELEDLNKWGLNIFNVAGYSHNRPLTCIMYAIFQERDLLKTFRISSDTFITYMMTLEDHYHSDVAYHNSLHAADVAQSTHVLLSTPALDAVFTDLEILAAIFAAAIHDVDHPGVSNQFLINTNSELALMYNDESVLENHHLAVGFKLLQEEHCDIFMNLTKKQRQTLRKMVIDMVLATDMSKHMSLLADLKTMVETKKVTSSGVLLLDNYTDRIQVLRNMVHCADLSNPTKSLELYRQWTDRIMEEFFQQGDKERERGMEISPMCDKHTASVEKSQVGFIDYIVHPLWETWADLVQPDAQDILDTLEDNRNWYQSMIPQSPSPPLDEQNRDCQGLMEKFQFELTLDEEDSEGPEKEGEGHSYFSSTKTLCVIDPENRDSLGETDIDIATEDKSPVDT
# How it was run: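 HEK293 ACTOne cells with CNG channel (1000/well), endogenous PDE4; membrane potential dye, compounds up to 22.9 uM final. Fluorescence Ex 535/Em 590; RO 20-1724 (100 uM final) as reference.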
# [9] = Confirmation and Secondary Assay for Modulators of Hemoglobin Beta Chain Splicing at IVS2 654 locus (AID 910); details: HeLa EGFP-654 splicing reporter, GFP fluorescence, 48 h; series mostly up to 38.3 µM;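 also: HeLa cells stably carrying EGFP split by mutant beta-globin IVS2-654 intron; % of control where 0% means no effect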
# How it was run: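 HeLa cells stably expressing EGFP interrupted by β-globin IVS2-654 intron, seeded overnight in Opti-MEM/2% FCS, then treated 2 days at 37 °C. Restored splicing read as total peak GFP intensity per well by laser scanning cytometry (488 nm excitation, 500–520 nm emission); 500 nM antisense PNA as control.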
# [10] = Confirmation and Secondary Assay for Modulators of Hemoglobin Beta Chain Splicing at IVS2 705 locus (AID 930); details: HeLa EGFP-705 splicing reporter, GFP fluorescence, 48 h; series mostly up to 38.3 µM;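 also: HeLa cells stably expressing the EGFP-705 splicing reporter; GFP fluorescence per well restored by corrected splicing of the IVS2-705 intron in EGFP; % of control where 0% means no effect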
# How it was run: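 Secondary splice-site specificity test uses HeLa expressing CMV-driven EGFP interrupted by IVS2-705; cells were treated 2 days at 37C with 500 nM antisense PNA as positive control.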
# [11] = qHTS Assay for Lipid Storage Modulators (AID 1519; calls by dose curve); details: Drosophila S3 cells, BODIPY lipid droplet/cell ratio, laser cytometry, cells loaded with oleic acid; for activity change, negative = inhibition: at 57.5 µM (top of the series)
# How it was run: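 Cells seeded at 5,000 per well were treated with compounds over a concentration series and loaded with oleic acid (400 uM, as added). Lipid droplet fluorescence (488 nm excitation, 500-530 nm channel) was read by laser-scanning cytometry and normalized to 20 uM Triacsin C.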
# [12] = target: Ubiquitin carboxyl-terminal hydrolase 1 (Homo sapiens) (UniProt O94782); assay: Inhibitors of USP1/UAF1: Pilot qHTS (AID 504865); details: purified USP1/UAF1, Ub-rhodamine cleavage fluorescence; series mostly up to 54.9 µM;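 also: rhodamine fluorescence freed from ubiquitin-rhodamine substrate followed over time; top concentration of the series differs between compounds; % is scaled to controls: 0 for no effect and ±100 for the full control effect; nearly all actives have a fitted effect of over 35% in size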
# Chain of Ubiquitin carboxyl-terminal hydrolase 1 (Homo sapiens) (O94782 whole entry, looked up): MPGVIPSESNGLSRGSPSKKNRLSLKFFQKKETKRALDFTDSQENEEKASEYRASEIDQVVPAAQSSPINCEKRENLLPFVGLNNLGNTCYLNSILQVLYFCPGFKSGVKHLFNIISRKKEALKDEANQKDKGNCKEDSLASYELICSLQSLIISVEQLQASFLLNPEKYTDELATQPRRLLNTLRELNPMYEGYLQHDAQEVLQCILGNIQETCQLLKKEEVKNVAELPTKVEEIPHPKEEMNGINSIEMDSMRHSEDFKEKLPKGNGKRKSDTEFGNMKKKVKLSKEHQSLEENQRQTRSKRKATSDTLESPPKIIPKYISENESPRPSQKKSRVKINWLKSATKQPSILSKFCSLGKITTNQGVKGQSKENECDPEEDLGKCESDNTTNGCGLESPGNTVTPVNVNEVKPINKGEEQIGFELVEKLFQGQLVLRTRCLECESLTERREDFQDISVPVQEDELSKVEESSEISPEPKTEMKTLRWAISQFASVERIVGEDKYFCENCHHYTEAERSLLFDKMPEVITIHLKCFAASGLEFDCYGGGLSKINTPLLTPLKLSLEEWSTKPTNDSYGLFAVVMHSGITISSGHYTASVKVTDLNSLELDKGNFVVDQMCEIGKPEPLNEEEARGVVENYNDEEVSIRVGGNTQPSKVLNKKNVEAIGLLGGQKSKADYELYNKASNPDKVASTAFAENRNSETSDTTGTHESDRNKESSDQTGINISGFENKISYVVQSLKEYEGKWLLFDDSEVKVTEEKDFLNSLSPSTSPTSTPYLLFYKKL
# How it was run: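 USP1/UAF1 complex (1nM) preincubated with compound 15 min at room temperature, then Ub-Rho substrate (150nM final) added. Fluorescence read kinetically at 480/540 nm, 6 reads every 60 seconds. Buffer: 50mM HEPES pH 7.8, 0.5mM EDTA, 0.1 mg/ml BSA, 1mM TCEP, 0.01% Tween-20.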
# [13] = qHTS for Inhibitors of Ubiquitin-specific Protease USP2a Using CHOP2 as the Reporter: K633 Counterscreen (AID 652168); details: No-enzyme DiUb K48 IQF substrate fluorescence interference, kinetic; series mostly up to 57.5 µM; also: % of control where 0% means no effect
# How it was run: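 Cell-free interference counterscreen without USP2a: compounds pinned into enzyme-free buffer (20 mM Tris pH 8, 2 mM beta-mercaptoethanol, 0.05% Chaps), then DiUb K48-4IQF substrate added (100 nM stock); fluorescence read kinetically, Ex 525/Em 598.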
# [14] = qHTS for Inhibitors of Ubiquitin-specific Protease USP2a Using CHOP2 as the Reporter: Cytotox Assay (AID 652170); details: HCT116 viability, CellTiter-Glo luminescence, 72 h; series mostly up to 46.1 µM;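 also: plate controls were DMSO-treated cells for no effect and wells without cells for full effect; nearly all actives have a fitted effect of over 70% in size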
# How it was run: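 HCT116 human colon cancer cells, 600 per well in DMEM with 10% FBS, exposed to compounds for 72 hr at 37 deg C. ATP measured by CellTiter-Glo luminescence, normalized to DMSO cells and no-cell background.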
# [15] = target: Ubiquitin carboxyl-terminal hydrolase 2 (Homo sapiens) (UniProt O75604); assay: qHTS for Inhibitors of Ubiquitin-specific Protease USP2a Using CHOP2 as the Reporter: K484 Substrate (AID 652173); details: USP2 cleavage of DiUb K48 IQF substrate, fluorescence; series mostly up to 57.5 µM;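 also: cleavage of internally quenched K48 di-ubiquitin substrate measured as rising fluorescence over time; nearly all actives have a fitted effect of over 70% in size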
# Chain of Ubiquitin carboxyl-terminal hydrolase 2 (Homo sapiens) (O75604 whole entry, looked up): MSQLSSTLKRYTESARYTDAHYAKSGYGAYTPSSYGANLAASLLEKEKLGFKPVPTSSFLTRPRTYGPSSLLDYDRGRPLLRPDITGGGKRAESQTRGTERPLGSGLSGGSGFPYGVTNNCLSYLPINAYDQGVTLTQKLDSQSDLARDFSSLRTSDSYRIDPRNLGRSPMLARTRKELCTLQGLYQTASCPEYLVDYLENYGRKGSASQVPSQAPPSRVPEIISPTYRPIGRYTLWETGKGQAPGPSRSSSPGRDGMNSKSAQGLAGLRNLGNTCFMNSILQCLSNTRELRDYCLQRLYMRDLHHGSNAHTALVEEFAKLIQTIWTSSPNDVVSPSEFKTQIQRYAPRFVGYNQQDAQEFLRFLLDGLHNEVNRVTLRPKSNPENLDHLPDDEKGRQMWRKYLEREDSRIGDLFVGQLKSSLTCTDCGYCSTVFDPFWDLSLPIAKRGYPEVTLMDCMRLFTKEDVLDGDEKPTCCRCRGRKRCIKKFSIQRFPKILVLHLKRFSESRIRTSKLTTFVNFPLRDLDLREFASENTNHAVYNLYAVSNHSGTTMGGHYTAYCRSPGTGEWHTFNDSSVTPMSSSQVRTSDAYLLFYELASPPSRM
# How it was run: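 USP2 (dispensed at 5 nM) was pinned with compounds, then DiUb K48 internally quenched fluorescent substrate (dispensed at 100 nM) was added. The buffer was 20 mM Tris pH 8, 2 mM beta-mercaptoethanol and 0.05% CHAPS. Cleavage was read kinetically as rising fluorescence, Ex 525/Em 598.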
# [16] = target: Cytochrome P450 1A2 (Homo sapiens) (UniProt P05177); assay: p450-cyp1a2 (AID 410; calls by dose curve; also: potency is read from the fitted curve at half-maximal effect;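 as to activity change, negative = inhibition: -100% = full effect of reference inhibitor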); details: recombinant CYP1A2, luciferin-ME demethylation, luminescence; series mostly up to 57 µM
# Chain of Cytochrome P450 1A2 (Homo sapiens) (P05177 whole entry, looked up): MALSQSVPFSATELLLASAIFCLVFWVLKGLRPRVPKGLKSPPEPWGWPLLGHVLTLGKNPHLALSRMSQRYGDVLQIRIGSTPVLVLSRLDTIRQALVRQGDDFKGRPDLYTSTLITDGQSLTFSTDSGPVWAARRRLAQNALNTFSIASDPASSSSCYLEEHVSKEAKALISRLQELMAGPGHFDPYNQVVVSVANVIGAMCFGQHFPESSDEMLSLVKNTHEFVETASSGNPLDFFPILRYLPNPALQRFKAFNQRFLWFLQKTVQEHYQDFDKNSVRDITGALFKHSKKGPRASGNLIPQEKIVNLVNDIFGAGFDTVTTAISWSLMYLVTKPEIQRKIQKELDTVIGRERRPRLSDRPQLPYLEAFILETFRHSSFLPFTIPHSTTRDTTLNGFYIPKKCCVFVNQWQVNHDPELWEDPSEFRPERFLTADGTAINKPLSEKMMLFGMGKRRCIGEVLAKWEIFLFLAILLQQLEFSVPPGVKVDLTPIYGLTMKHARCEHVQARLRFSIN
# How it was run: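 20nM CYP1A2 with 100uM Luciferin-ME (at Km) in 100mM KPO4; compound preincubated 10 min, NADPH regeneration added, 60 min at room temperature. Luciferin quantified by luminescence after detection reagent; normalized to 57 uM furafylline.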
# [17] = target: Cytochrome P450 3A4 (Homo sapiens) (UniProt P08684); assay: qHTS Assay for Inhibitors and Substrates of Cytochrome P450 3A4 (AID 884); details: recombinant CYP3A4, Luciferin-PPXE luminescence; series mostly up to 57.1 µM; also: potency is read from the fitted curve at half-maximal effect; nearly all actives have a fitted effect of over 50% in size
# Chain of Cytochrome P450 3A4 (Homo sapiens) (P08684 whole entry, looked up): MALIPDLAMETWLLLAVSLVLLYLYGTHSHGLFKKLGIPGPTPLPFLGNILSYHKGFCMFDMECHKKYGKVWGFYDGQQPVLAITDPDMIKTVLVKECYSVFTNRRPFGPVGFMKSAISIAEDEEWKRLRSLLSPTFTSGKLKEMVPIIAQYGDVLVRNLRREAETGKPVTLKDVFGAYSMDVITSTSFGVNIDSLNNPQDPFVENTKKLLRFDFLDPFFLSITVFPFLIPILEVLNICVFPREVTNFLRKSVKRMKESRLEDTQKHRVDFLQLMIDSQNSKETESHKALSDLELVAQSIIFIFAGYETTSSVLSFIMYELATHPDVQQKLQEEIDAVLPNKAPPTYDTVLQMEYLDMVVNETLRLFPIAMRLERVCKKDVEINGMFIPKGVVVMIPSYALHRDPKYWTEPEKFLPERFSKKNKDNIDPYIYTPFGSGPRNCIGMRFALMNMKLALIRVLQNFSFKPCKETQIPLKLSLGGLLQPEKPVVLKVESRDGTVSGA
# How it was run: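 20 nM human CYP3A4 with 25 uM Luciferin-PPXE (at KM) in 200 mM KPO4, preincubated 10 min with compound; NADPH regeneration started a 60 min RT reaction. Luciferin detected by luminescence, normalized to 57 uM ketoconazole as full inhibition.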
# [18] = target: Cytochrome P450 3A4 (Homo sapiens) (UniProt P08684); assay: qHTS Assay for Activators of Cytochrome P450 3A4 (AID 885); details: recombinant CYP3A4, Luciferin-PPXE luminescence, 60 min; series mostly up to 57.1 µM; also: nearly all actives have a fitted effect of over 65% in size
# How it was run: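 Human CYP3A4 (20 nM) with Luciferin-PPXE at 25 uM (its KM) in 200 mM KPO4; 10 min compound preincubation, then NADPH regeneration and 60 min reaction at RT. Luciferin read by luminescence; normalized to 57 uM ketoconazole full inhibition.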
# [19] = target: Dual specificity protein kinase CLK4 (Homo sapiens) (UniProt Q9HAZ1); assay: qHTS Assay for Inhibitors of CDC-like Kinase 4 (ADP-Glo Assay) (AID 1771); details: recombinant CLK4, ADP-Glo luminescence; series mostly up to 80 µM; also: potency is read from the fitted curve at half-maximal effect; nearly all actives have a fitted effect of over 70% in size
# Chain of Dual specificity protein kinase CLK4 (Homo sapiens) (Q9HAZ1 whole entry, looked up): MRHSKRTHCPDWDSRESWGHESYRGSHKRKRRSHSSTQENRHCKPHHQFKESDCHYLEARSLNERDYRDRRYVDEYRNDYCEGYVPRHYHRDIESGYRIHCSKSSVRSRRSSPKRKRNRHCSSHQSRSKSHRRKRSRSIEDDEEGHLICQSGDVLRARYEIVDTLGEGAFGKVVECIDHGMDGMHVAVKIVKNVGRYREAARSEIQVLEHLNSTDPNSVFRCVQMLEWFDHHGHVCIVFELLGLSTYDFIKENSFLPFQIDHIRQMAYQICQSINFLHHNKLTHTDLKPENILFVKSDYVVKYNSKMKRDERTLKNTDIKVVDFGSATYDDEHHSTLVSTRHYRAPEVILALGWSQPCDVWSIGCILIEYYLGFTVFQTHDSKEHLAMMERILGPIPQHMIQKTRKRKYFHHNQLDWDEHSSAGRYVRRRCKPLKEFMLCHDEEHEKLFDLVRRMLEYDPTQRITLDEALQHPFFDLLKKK
# How it was run: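 25 nM Clk4 with 100 uM RS repeat peptide and 1 uM ATP (final) in buffer with 2 mM MgCl2, 0.5 mM EGTA, 2.5 mM DTT, 0.01% Triton X-100; 1 h at room temperature; ADP-Glo luminescence for ADP formed.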
# [20] = target: Dual specificity protein kinase CLK4 (Homo sapiens) (UniProt Q9HAZ1); assay: qHTS Assay for Inhibitors of CDC-like Kinase 4 (ADP-FP Assay) (AID 1795); details: Transcreener ADP fluorescence polarization; series mostly up to 50 µM; also: potency is read from the fitted curve at half-maximal effect; nearly all actives have a fitted effect of over 60% in size
# How it was run: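 Recombinant human Clk4 (6.25 nM) phosphorylated RS repeat peptide (100 uM) with 1 uM ATP in Tris pH 7.5/MgCl2/EGTA/DTT/Triton buffer for one hour. ADP was quantified by Transcreener competitive fluorescence polarization against an ADP calibration curve.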
# [21] = target: Cytochrome P450 2C9 (Homo sapiens) (UniProt P11712); assay: qHTS Assay for Inhibitors and Substrates of Cytochrome P450 2C9 (AID 883); details: recombinant CYP2C9, luciferin-H luminescence, 60 min; series mostly up to 57.1 µM; also: % is scaled to controls: 0 for no effect and ±100 for the full control effect; nearly all actives have a fitted effect of over 60% in size
# How it was run: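 Signal: luciferase luminescence reporting luciferin produced by CYP2C9. Conditions: 10nM enzyme, Luciferin-H 100uM at KM, 25mM KPO4, 37C, 60 min NADPH-driven reaction. Reference: 57uM sulphaphenazole as 100% inhibition.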
# [22] = measured here: cell count channel max response
# [23] = measured here: lipid channel max response
smiles,measurement,setting,value
CS(=O)(=O)Nc1cccc(-c2nccc(NCc3ccccc3)n2)c1,Potency,[1],> 11.4 µM (inactive)
same,"activity change, negative = inhibition",[2],-20% (inactive)
same,"activity change, negative = inhibition",[3],-4.2% (inactive)
same,"activity, negative = inhibition",[4],-11.8% (inactive)
same,Potency,[5],> 46 µM (inactive)
same,Potency,[6],> 46 µM (inactive)
same,outcome,[7],inactive
same,Potency,[8],inactive
same,outcome,[9],inactive
same,outcome,[10],inactive
same,"activity change, negative = inhibition",[11],6.93% (inactive)
same,max response,[11]; [22],-0.959%
same,max response,[11]; [23],4.33%
same,Potency,[12],inactive
Cc1ccc(-c2cc(C(=O)O)c3cccc(C)c3n2)cc1C,outcome,[13],inactive
same,Potency,[14],inactive
same,Potency,[15],inactive
Fc1ccc(Nc2ncncc2-c2ccoc2)cc1,Potency,[1],> 11.4 µM (inactive)
same,"activity change, negative = inhibition",[2],-7.98% (inactive)
same,Potency,[16],0.316 µM (active)
same,"activity change, negative = inhibition",[3],2.9% (inactive)
same,"activity, negative = inhibition",[4],4.97% (inactive)
same,Potency,[5],> 46 µM (inactive)
same,Potency,[6],> 46 µM (inactive)
same,outcome,[7],inactive
same,Potency,[17],0.501 µM (active)
same,Potency,[18],inactive
same,"activity change, negative = inhibition",[11],4.26% (inactive)
same,max response,[11]; [22],9.18%
same,max response,[11]; [23],12.6%
same,Potency,[19],10 µM (active)
same,Potency,[20],5.01 µM (active)
same,Potency,[12],inactive
CS(=O)(=O)N1CCC2(CCN(Cc3ccncc3)CC2)CC1,Potency,[1],> 11.4 µM (inactive)
same,"activity change, negative = inhibition",[2],-1.98% (inactive)
same,Potency,[16],inactive
same,"activity change, negative = inhibition",[3],-4.26% (inactive)
same,"activity, negative = inhibition",[4],10.3% (inactive)
same,Potency,[6],> 46 µM (inactive)
same,outcome,[7],inactive
same,Potency,[8],inactive
same,Potency,[18],inactive
same,"activity change, negative = inhibition",[11],5.08% (inactive)
same,max response,[11]; [22],9.75%
same,max response,[11]; [23],18.4%
COCCNc1cc(-c2ccccc2CN(C)C)ncn1,Potency,[1],> 11.4 µM (inactive)
same,"activity change, negative = inhibition",[2],1.28% (inactive)
same,Potency,[16],inactive
same,"activity, negative = inhibition",[4],13.5% (inactive)
same,Potency,[5],> 46 µM (inactive)
same,Potency,[6],> 46 µM (inactive)
same,outcome,[7],inactive
same,Potency,[8],inactive
same,"activity change, negative = inhibition",[21],49.4% [at 2.29 µM] (inactive)
same,outcome,[9],inactive
same,outcome,[10],inactive
same,Potency,[12],inactive
